A selection: hits, their analogues and other compounds. The true share with any hit is near 1.8%.
PI5P4Ka inh: inhibitors of human PI5P4K alpha; P48426; PI5P4Kalpha enzyme, ADP-Glo luminescence, 60 min; stronger effect = lower value; max response, %; AID 652105; actives 1.2% (n = 330,000); active = max response of -50% or lower; inconclusive = between -30% and -50%; inactive = -30% or higher; note: value at the top dose of about 77 µM
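Reactions run in 0.038 M HEPES pH 7.4, 0.28 mM EGTA, 0.1% CHAPS and 5% DMSO, with PI5P4Kalpha, substrate, compound and 5 microM ATP final, one hour at room temperature. Readout is ADP-Glo luminescence.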
Six1-Eya2 blk: blocks human Six1 binding to Eya2; AlphaScreen GST-Six1/His-Eya2 binding, biochemical; stronger effect = lower value; activity change, % (test concentration not listed); actives 0.56% (n = 360,000); AID 651725
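Six1/Eya2 binding was read as AlphaScreen signal after compounds were pinned into GST-Six1 plus His-tagged Eya2 (5X stock 250/500 nM) in pH 8.0 Tris/NaCl/TCEP buffer, beads added, then incubated 1 h, 37 C, dark.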
PI4K2A inh: blocks human PI4K2A kinase activity; Q9BTU6; purified PI4K2A, ADP-Glo luminescence, 1 h; stronger effect = lower value; activity change, negative = inhibition, % at 76.9 µM; actives 0.13% (n = 420,000); in the data active = activity change below about -50%; inconclusive = mostly about -30% to -49%;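 note: -100% = wells without enzyme as full effect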
Target sequence (Q9BTU6 whole entry, looked up): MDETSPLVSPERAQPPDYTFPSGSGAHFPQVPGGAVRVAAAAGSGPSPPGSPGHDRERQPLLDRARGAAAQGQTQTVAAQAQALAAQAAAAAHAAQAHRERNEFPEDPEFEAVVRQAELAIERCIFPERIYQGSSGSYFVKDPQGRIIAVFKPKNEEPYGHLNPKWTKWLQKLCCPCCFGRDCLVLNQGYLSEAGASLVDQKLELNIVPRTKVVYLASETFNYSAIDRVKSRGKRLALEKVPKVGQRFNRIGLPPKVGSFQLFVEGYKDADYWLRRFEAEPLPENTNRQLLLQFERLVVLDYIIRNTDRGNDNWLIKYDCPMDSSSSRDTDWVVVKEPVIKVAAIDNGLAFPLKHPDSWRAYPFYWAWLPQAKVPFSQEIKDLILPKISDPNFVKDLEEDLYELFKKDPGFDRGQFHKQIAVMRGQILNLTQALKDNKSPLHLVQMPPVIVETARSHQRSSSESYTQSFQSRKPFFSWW
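In this quantitative HTS, ADP production by PI4K2A was quantified luminescently after 1 h at ambient temperature; 100 microM adenosine served as plate-quality control.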
Akt phos inh: blocks phosphorylation of Akt | Neuro2A IGF-stimulated pAkt S473 HTRF, 20 min; stronger effect = lower value | activity change, % for hits at 50 µM | actives 0.32% (n = 360,000); in the data active = activity change below about -80%; inconclusive = mostly about -51% to -80%
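Neuro2A cells in DMEM with 0.5% FBS, overnight at 37 deg C, given compound at single 50 µM final, then IGF (6 nM final) for 20 min at 37 deg C. Lysed; phospho-Akt Ser473 by HTRF after 24 h, 665/615 ratio.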
CtBP-E1A blk: inhibitors of CtBP/E1A interaction | actives 0.49% (n = 340,000) | AID 651724 | AlphaScreen GST-E1A/His-CtBP binding, 1536-well; stronger effect = lower value | activity change, % (no concentration beside the values)
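Protein mix (5X: 125 nM each GST-E1A, His-CtBP) was incubated with pinned compound 2 h at 37 deg C in dark, in 50 mM Tris pH 8.0 buffer with 300 mM NaCl. Glutathione donor and nickel acceptor beads followed; AlphaScreen signal read after 1 h.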
* = called active by the depositor; i = inactive; ? = inconclusive; . = not tested or not shown. Cut-off read from the data, not from the text of the source, unless noted: active = activity change below about -65%; inconclusive = mostly about -30% to -63%; inactive = weaker than that. Unless noted, % is set by controls: 0 for no effect and ±100 for the full control effect.

SMILES	PI5P4Ka inh	Six1-Eya2 blk	PI4K2A inh	Akt phos inh	CtBP-E1A blk
CCOc1ccc(S(=O)(=O)N2CCCC(C(=O)NCCN3CCOCC3)C2)cc1Cl (stereo unspecified)	2	3	-5	i	1
Cc1cc(C)c2c(=O)n(CC(=O)Nc3cccc(Cl)c3C)sc2n1	-87*	-20	-3	i	-6
C=CCSc1nnc(-c2cc3c(-c4ccccc4)nn(C)c3s2)n1C	9	-75*	-6	i	-76*
Cc1nc(N2CCC(C)CC2)c2c(C)c(C(=O)Nc3ccc4c(c3)OCCO4)sc2n1	10	0	-3	.	.
Cc1ccc(-n2nc3c(c2NC(=O)C(C)C)CS(=O)(=O)C3)c(C)c1	-7	5	-4	i	-3
O=C(CCS(=O)(=O)c1ccccc1)NC1CCCCC1	1	4	3	i	8
O=[N+]([O-])c1ccc(-c2cccnc2)cc1	0	0	7	i	-3
CCN(CC(=O)NCc1ccc(Cl)cc1)C(=O)/C=C/c1ccco1	5	3	-3	i	16
COc1cccc(C(=O)N2CCOCC2)c1OC	-7	14	3	i	0
CCN(CC(=O)Nc1ccc(NC(C)=O)cc1)C(=O)C1(c2ccc(Cl)cc2)CCC1	3	4	0	i	0
NC(COCc1ccccc1)c1csc(Nc2nncc3ccccc23)n1 (stereo unspecified)	16	-1	-4	i	-28
C#CCOCCOCCOCCNc1nc(N2CCN(C(=O)CCCCCCCCCCNC(=O)[C@@H](CCSC)n3cc(CCO)nn3)CC2)nc(N2CCN(C(=O)CCCCCCCCCCNC(=O)[C@H]([C@@H](C)CC)n3cc(CCCCCN)nn3)CC2)n1	-54*	-5	0	i	-5
Cc1[nH]n(-c2ccccc2)c(=O)c1C(c1ccccc1C(=O)O)c1c(C)[nH]n(-c2ccccc2)c1=O	2	2	2	i	11
COc1cc2c(cc1OC)-c1cc(NC3CCCCCCC3)nc(=O)n1CC2	2	-80*	7	i	-85*
O=C(C[C@@H]1C/C=C\C[C@@H](Cc2ccc(F)cc2)C(=O)OC[C@@H](Cc2ccccc2)NC1=O)N[C@H](CO)Cc1ccccc1	-9	3	0	i	1
COc1cc(/C=C2\S/C(=N/S(=O)(=O)c3ccccc3)NC2=O)c([N+](=O)[O-])cc1OC	-55*	-19	-6	i	-18
Cc1nc2c(nnn2Cc2ccccc2Cl)c(=O)[nH]1	3	-3	-2	i	.
S=C1SCN(Cc2ccccc2)CN1Cc1ccccc1	8	5	27	i	3
O=C(O)c1ccc2c(c1)C(=O)N(CCc1c[nH]c3ccccc13)C2=O	-69*	-24	0	i	-10
COc1cccc(-c2cc(NC=O)c3ncc(-c4ccc(OC)c(OC)c4)n3c2)c1	-54*	-23	-1	i	-19
CC1=Nc2ccccc2/C1=C/c1c(N)n2c(S(=O)(=O)C(C)C)nsc2nc1=O	-76*	-19	0	i	-9
Oc1c(Br)cc(/C=N/NC(=S)NCc2ccco2)cc1Br	-74*	-19	1	i	-12
O=C(O)CCCC(=O)Nc1ccn(-c2ccccc2)n1	-27	5	13	i	0
Oc1ccc(Cc2ccccc2)c2cccnc12	5	-75*	-17	i	-92*
COc1cccc(OCc2nc3ccccc3n2CCOc2ccccc2C)c1	.	.	-1	.	.
SMILES	PI5P4Ka inh	Six1-Eya2 blk	PI4K2A inh	Akt phos inh	CtBP-E1A blk
COc1ccc(Cl)c2c1[nH]c1nc(SCc3ccccn3)nnc12	-3	-67*	-3	i	?
O=C(Nc1ccc(Cl)cc1Cl)C1CCC(=O)N1Cc1ccccc1Cl (stereo unspecified)	-3	6	5	i	3
CCO[C@H]1OC(C(=O)O)=C[C@@H](c2ccc(C(F)(F)F)cc2)[C@@H]1CCCO	3	-2	2	i	-12
CC1CCN(S(=O)(=O)c2ccc(NC(=O)CNC3CCCCC3)cc2)CC1	7	1	5	i	-5
Cc1ccc(-n2c(C)cc(/C=N/NC(=O)CC3(C)OCCO3)c2C)c(C)c1	-1	-5	-3	i	-5
COc1ccc(NC(=O)CSc2n[nH]c(C(C)C)n2)c([N+](=O)[O-])c1	0	9	-1	i	-12
O=C1CCCC2=C1C(c1ccc(Br)cc1)c1c([nH]c(=S)[nH]c1=O)N2 (stereo unspecified)	-75*	-3	-8	i	0
COc1ccccc1C(=O)NCc1ccccc1	-2	3	3	-106%*	-2
COc1ccc(C2CC(=O)N3CN(c4ccc(C)c(Cl)c4)CSC3=C2C#N)cc1 (stereo unspecified)	-69*	-9	-6	i	6
O=c1cc[nH]c2c1ccc1c(=O)cc[nH]c12	?	-75*	-6	i	-86*
CCN(CC)CCOC(=O)c1ccc(N/C=C(/C#N)c2nc(-c3ccc(OC)cc3)cs2)cc1	-69*	-3	-1	i	-4
O=C1c2cccc3cccc(c23)C(=O)N1OS(=O)(=O)c1ccccc1	0	-71*	-4	.	-13
CN(C(=O)c1ccccc1C(=O)OCC(=O)NC(=O)NC(C)(C)C)C1CCCCC1	2	-2	3	i	9
Cc1ccc(S(=O)(=O)CCC(=O)OCC(=O)Nc2sccc2C#N)cc1	-60*	?	-5	i	-12
Oc1ccc(F)c2cccnc12	?	-81*	-29	i	1
N#Cc1c(-c2cccs2)nc(SCC(=O)c2cccs2)[nH]c1=O	-70*	-8	5	i	-5
O=C(/C=C/c1ccc(Br)o1)OCc1nc2ccsc2c(=O)[nH]1	-67*	?	?	i	2
Nc1nc(NCc2ccc(Cl)cc2)nc(NCCO)c1[N+](=O)[O-]	-57*	-1	2	i	-6
COc1ccc(CCNC(=O)c2cc(=O)c3ccc(C)cc3o2)cc1OC	-11	4	1	i	-7
O=C(c1ccco1)N1CCN(c2ccccc2F)CC1	11	7	-3	-117%*	4
COCCNC(=O)C1Cc2c(-c3cccc(NC(C)=O)c3)ccnc2O1 (stereo unspecified)	?	2	0	i	4
S=c1[nH]nc(-c2ccccc2Cl)n1/N=C/C=C/c1ccco1	-60*	-8	-6	i	-7
Cn1c(CSc2ncccn2)nnc1SCC(=O)N1CCCc2ccccc21	.	-1	1	i	3
CCC(=O)OCCNc1cc(Sc2nc3ccccc3[nH]2)c2nonc2c1[N+](=O)[O-]	-56*	-25	-9	i	-2
c1cnc2ccc(-c3ccc4ncccc4c3)cc2c1	-2	-1	-2	i	-3
Cc1ccc(NS(=O)(=O)c2ccc3oc(=O)c4ncn(C)c4c3c2)cc1C	.	.	-1	.	.
CCOC(=O)c1nnn(-c2nonc2N)c1-c1ccc(OCC)cc1	6	-3	-1	-112%*	-1
